{"source": "PubChem BioAssay AID463173", "about": "(ICCB-Longwood Screening Facility, Harvard Medical School, 2010)", "note": "About 4,300 (8.3%) of roughly 52,000 compounds were called active. Many of the other results were omitted from the sample, so actives are more common in it than they were. A number with no mark means an inactive call. Rule as the data show it: active = survival mostly below about 52% (no sharp cut-off); inactive = mostly above about 56%."}
{"system": "DeltatarO mutant", "test": "S. aureus survival, RN4220 and DeltatarO strains – OD600, teichoic acid synthesis inhibitors, primary screen (AID 463173)", "conditions": "S. aureus RN4220 wild type/DeltatarO growth, OD600, 18 h, active compounds read low, screened at 18.75 µg/mL (by protocol)"}
{"smiles": "O=C(Nc1ccc(S(=O)(=O)N2CCCCC2c2cccnc2)cc1)c1ccc(Br)cc1", "note": "(stereo unspecified)", "survival": "92%"}
{"smiles": "COc1ccccc1CNC(=O)CCCn1c(=O)c2ccccc2n(CC(=O)Nc2c(C)cc(C)cc2C)c1=O", "survival": "166%"}
{"smiles": "Cc1cc(C)n(CCc2nc3c4ccccc4nc(N4CCN(c5cccc(C)c5C)CC4)n3n2)n1", "survival": "86%"}
{"smiles": "CSc1oc(-c2ccc(F)cc2)nc1S(=O)(=O)c1ccc(Br)cc1", "survival": "41% (active)"}
{"smiles": "Cc1cccc(N(C)S(=O)(=O)c2nnc(NC(=O)C(C)(C)C)s2)c1", "survival": "99%"}
{"smiles": "CC(C)(C)NS(=O)(=O)c1ccc2oc3ccc(S(=O)(=O)NC(C)(C)C)cc3c2c1", "survival": "86%"}
{"smiles": "COc1cc(OC)c(Nc2ncnc3onc(-c4cccc(Cl)c4)c23)cc1Cl", "survival": "73%"}
{"smiles": "O=C(O)CCc1ccc(-c2ccc(Br)cc2)n1-c1ccccc1O", "survival": "64%"}
{"smiles": "Cc1cccc(-c2nc(CSCC(=O)N3CCN(c4ccccc4)CC3)c(C)o2)c1", "survival": "17% (active)"}
{"smiles": "COC(=O)C1(CO)NC(c2ccc(Cl)cc2)C2C(=O)N(C)C(=O)C21", "note": "(stereo unspecified)", "survival": "66%"}
{"smiles": "COc1ccc(OC)c2sc(N3CCN(C(=O)c4ccco4)CC3)nc12", "survival": "87%"}
{"smiles": "CCCCCSc1nc2sc3c(c2c(=O)n1-c1ccc(OC)cc1)CCN(C(C)=O)C3", "survival": "-18% (active)"}
{"smiles": "COC(=O)c1sc2cccc(F)c2c1S(=O)(=O)Nc1cc(OC)cc(OC)c1", "survival": "8% (active)"}
{"smiles": "CCCSc1nnc(NC(=O)c2cc(=O)c3ccccc3o2)s1", "survival": "38% (active)"}
{"smiles": "Cc1cc(C)cc(NC(=O)Cn2c(C(F)(F)F)nc3ccccc32)c1", "survival": "67% (active)"}
{"smiles": "Cc1nc2sccn2c(=O)c1S(=O)(=O)Nc1cc(C(F)(F)F)ccc1Cl", "survival": "69% (active)"}
{"smiles": "COc1ccc(CCNC(=O)c2ccc(Cn3c(=O)c4ccccc4n(CC(=O)C(C)(C)C)c3=O)cc2)cc1OC", "survival": "86%"}
{"smiles": "CC(=O)c1c(C)oc2ccc(N(C(=O)Oc3ccccc3)S(=O)(=O)c3ccc(Cl)cc3)cc12", "survival": "75%"}
{"smiles": "CCOc1ccc(C2CC(=O)c3c([nH]c(C(=O)OCCOc4ccccc4)c3C)C2)cc1", "note": "(stereo unspecified)", "survival": "72%"}
{"smiles": "CCCCCN1N=C(C)CC1=O", "survival": "39% (active)"}
{"smiles": "COc1ccc(-c2nnc(SCC(=O)N(C)C3CCCCC3)o2)cc1OC", "survival": "86%"}
{"smiles": "O=c1n(Cc2ccc(F)cc2)c2ccccc2c2nc(-c3ccccc3)nn12", "survival": "86%"}
{"smiles": "CCn1cc(C(=O)N2CCN(c3ccc(OC)cc3)CC2)c(=O)c2cc(S(=O)(=O)N(C)C3CCCCC3)ccc21", "survival": "122%"}
{"smiles": "CCOC(=O)c1c(C)n(-c2ccccc2)c2ccc(OC(=O)c3ccccc3Cl)cc12", "survival": "54%"}
{"smiles": "COc1ccc(C2CC(=O)c3c([nH]c(C(=O)OC4CCCCCC4)c3C)C2)cc1", "note": "(stereo unspecified)", "survival": "79%"}
{"smiles": "Cc1ccc(C(C)C)c(OCCn2cc(C(=O)c3ccco3)c3ccccc32)c1", "survival": "35% (active)"}
{"smiles": "Cc1ccc(NC(=O)c2cc(-c3cccs3)nc3ccccc23)c(C)c1", "survival": "57% (active)"}
{"smiles": "CCc1cccc(C)c1NC(=O)C1CCN(S(=O)(=O)c2c(C)noc2/C=C/c2c(C)cc(C)cc2C)CC1", "survival": "81%"}
{"smiles": "COc1ccc(-c2cc(C(F)(F)F)n3nc(C(=O)Nc4ccccc4SC)cc3n2)cc1OC", "survival": "148%"}
{"smiles": "FC(F)(F)c1cccc(N2CCN(c3ncnc4c3nc3n4CCCC3)CC2)c1", "survival": "95%"}
{"smiles": "CCCN(C(=O)Cc1nc(-c2ccc(OC)cc2)no1)c1ccccc1C", "survival": "85%"}
{"smiles": "CC(C)Cn1c(C2CC(=O)N(c3ccccc3Cl)C2)nc2ccccc21", "note": "(stereo unspecified)", "survival": "101%"}
{"smiles": "CCOc1ccccc1-c1nc(SCC(=O)c2ccc(OC)c(Br)c2)n[nH]1", "survival": "53%"}
{"smiles": "CCOc1ccccc1NC(=O)CSc1nnc2[nH]c(=O)cc(-c3ccccc3)n12", "survival": "98%"}
{"smiles": "CCc1nn(CCCC(=O)NCc2ccc(OC(C)C)cc2)c(=O)c2cc3occc3n12", "survival": "77%"}
{"smiles": "Cc1ccc(S(=O)(=O)CCc2nnc(NC(=O)CCCC(=O)Nc3cc(C)on3)s2)cc1", "survival": "104%"}
{"smiles": "CC(C)c1ccc(NC(=O)N2c3ccccc3Sc3ccccc32)cc1", "survival": "6% (active)"}
{"smiles": "CCOc1cc(C2c3c(-c4ccc(Br)cc4)n[nH]c3C(=O)N2c2ccc(Cl)cc2)ccc1O", "note": "(stereo unspecified)", "survival": "35% (active)"}
{"smiles": "O=C(Nc1ccccc1F)NC1CCN(Cc2nnnn2Cc2ccc(F)cc2)CC1", "survival": "96%"}
{"smiles": "CCCCC(c1nnnn1C(C)C)N1CCN(c2ccc(F)cc2)CC1", "note": "(stereo unspecified)", "survival": "85%"}
{"smiles": "Cc1nn(-c2ccccc2)c(-n2cccc2)c1C(=O)N1CCN(c2ccccc2)CC1", "survival": "83%"}
{"smiles": "O=C(C1CCCCC1)N(Cc1nc2sc3c(c2c(=O)[nH]1)CCCC3)Cc1cccs1", "survival": "66%"}
{"smiles": "Cc1ccc(S(=O)(=O)N(CC(=O)Nc2ccc(C(C)C)cc2)Cc2ccccc2)cc1", "survival": "54%"}
{"smiles": "COc1ccc(N(CC(=O)Nc2cc(Cl)ccc2C)S(=O)(=O)c2c(C)noc2C)cc1", "survival": "51%"}
{"smiles": "COc1ccc(Nc2nc(N)nc(CSc3nc4ccccc4s3)n2)cc1", "survival": "21% (active)"}
{"smiles": "Cc1cccc(CC(=O)NC2CC(=O)N(c3cccc(F)c3)C2)c1", "note": "(stereo unspecified)", "survival": "67%"}
{"smiles": "Cc1ccc(Oc2coc3cc(OCC(=O)NC4CCCCC4)ccc3c2=O)cc1", "survival": "55%"}
{"smiles": "O=C1c2[nH]nc(-c3ccccc3O)c2C(c2cccc(OCc3ccccc3)c2)N1CCO", "note": "(stereo unspecified)", "survival": "67%"}
{"smiles": "O=C(CCSCCc1ccccn1)Nc1cc(F)ccc1F", "survival": "79%"}
{"smiles": "CSc1nn(Cc2ccc(F)cc2)c(N(C(C)=O)C(C)=O)c1S(=O)(=O)c1ccccc1", "survival": "74%"}
{"smiles": "C(#Cc1ccccc1)CN1CCCCC1", "survival": "107%"}
{"smiles": "Cc1csc2nc(-c3cccc(NC(=O)c4c(F)cccc4F)c3)cn12", "survival": "128%"}
{"smiles": "Cc1ccccc1OC(=O)c1nc(SCc2ccccc2F)ncc1Cl", "survival": "107%"}
{"smiles": "CC1=C(c2ccc(C)c(C)c2)S(=O)(=O)N(Cc2ccc(C(=O)NCc3cccc(C)c3)cc2)C1=O", "survival": "77%"}
{"smiles": "CN(CC(=O)Nc1cccc(F)c1)S(=O)(=O)c1ccc2c(c1)n(C)c(=O)c(=O)n2C", "survival": "102%"}
{"smiles": "CCOc1ccccc1NC(=O)C1=C(C)Nc2ncnn2C1c1ccccn1", "note": "(stereo unspecified)", "survival": "25% (active)"}
{"smiles": "CCc1ccc(NC(=O)c2ccc(NS(=O)(=O)c3c(C)noc3C)cc2)cc1", "survival": "48%"}
{"smiles": "CCOC(=O)c1c(NC(=O)CSc2nc(-c3ccc(OC)cc3)cc(C(F)(F)F)n2)sc(C)c1C", "survival": "68%"}
{"smiles": "O=C(CCC(=O)N1CC2CCCN2c2ccccc21)NCc1ccccc1Cl", "note": "(stereo unspecified)", "survival": "69%"}
{"smiles": "Cc1ccccc1NC(=O)c1nc(S(C)(=O)=O)ncc1N(Cc1ccco1)Cc1sccc1C", "survival": "43% (active)"}
{"smiles": "Cc1cccc2nc(-c3ccccn3)c(Nc3ccc(F)cc3)n12", "survival": "-9% (active)"}
{"smiles": "Cc1ccc(-c2nnc(SCC(=O)N3CCCc4ccccc43)o2)cc1", "survival": "63%"}
{"smiles": "CCCCN(CC)C(=O)Cn1c(=O)n(-c2ccc(OCC)cc2)c(=O)c2c3c(sc21)CCC3", "survival": "78%"}
{"smiles": "CC(=O)N1CCCC1c1nc2ccccc2n1Cc1ccccc1C", "note": "(stereo unspecified)", "survival": "69%"}
{"smiles": "CCOC(=O)c1ccc(NC(=O)Nc2cc3c(cc2N2CCCCC2)n(CC)c(=O)n3CC)cc1", "survival": "57% (active)"}
{"smiles": "CCc1cccc(C)c1NC(=O)Cn1ccn(-c2ccc(F)cc2)c(=O)c1=O", "survival": "52%"}
{"smiles": "O=C(NC1CC(=O)N(c2ccccc2)C1)c1cc2ccccc2o1", "note": "(stereo unspecified)", "survival": "89%"}
{"smiles": "CCC1=Nc2cc(C(=O)NC3CCCC3)ccc2Sc2ccc(Cl)cc21", "survival": "58%"}
{"smiles": "CCc1ccccc1NC(=O)C1CCN(S(=O)(=O)c2cn(C)cn2)CC1", "survival": "93%"}
{"smiles": "COc1ccc(Cl)cc1NC(=O)CN(c1cccc(C)c1C)S(=O)(=O)c1ccccc1", "survival": "72%"}
{"smiles": "O=S(=O)(c1ccc(Cl)cc1)c1nc(-c2ccccc2)oc1N1CCN(c2ccccc2)CC1", "survival": "86%"}
{"smiles": "CCOCCc1nn2c(=O)cc(COC(=O)COc3ccccc3Cl)nc2s1", "survival": "88%"}
{"smiles": "CCc1ccc(C2C(C(=O)Nc3ccccc3OC)=C(C)Nc3c(C(=O)Nc4ccc(C)cc4)cnn32)cc1", "note": "(stereo unspecified)", "survival": "68%"}
{"smiles": "COc1ccccc1C(=O)Nc1cccc(C(=O)OCc2cc(=O)n3c4c(sc3n2)CCCC4)c1", "survival": "92%"}
{"smiles": "COc1ccc(OC)c(-c2noc(N3CCN(c4cc(C)ccc4C)CC3)n2)c1", "survival": "87%"}
{"smiles": "Cc1ccccc1C1=CCN(c2ncc(NC(=O)c3ccc(Cl)cc3)cc2C(=O)O)CC1", "survival": "95%"}
{"smiles": "CCOC(=O)C1CCC(CN(Cc2ccc(OC)cc2)S(=O)(=O)c2ccc(F)c(C(=O)Nc3cc(Cl)ccc3OC)c2)CC1", "note": "(stereo unspecified)", "survival": "83%"}
{"smiles": "COc1ccc(CNc2oc(-c3ccc(COc4ccccc4C)o3)nc2C#N)cc1", "survival": "50%"}
{"smiles": "CCOc1ccc(NC(=O)CSc2cn(CC(=O)N3CCOCC3)c3ccccc23)cc1", "survival": "95%"}
{"smiles": "COc1cccc(CNC(=O)C(Cc2ccccc2)NS(=O)(=O)c2ccc3c(c2)CCN3C(C)=O)c1", "note": "(stereo unspecified)", "survival": "70%"}
{"smiles": "COc1ccc(CC(=O)Nc2sc3c(c2C(=O)Nc2cccc(C)c2)CCCCC3)cc1", "survival": "43% (active)"}
{"smiles": "Clc1ccc(-c2noc3ncnc(NCCc4ccccc4)c23)cc1", "survival": "78%"}
{"smiles": "CC(C)Oc1cccc(C(=O)Nc2ccc(-c3nc4cc(Cl)cc(Cl)c4o3)cc2)c1", "survival": "55%"}
{"smiles": "O=C(NC12CCC(O)C(SC1)/C2=N/O)c1ccccc1", "note": "(stereo unspecified)", "survival": "98%"}
{"smiles": "COc1cc(/C=C/c2nc(C#N)c(NC(C)c3ccccc3)o2)cc(OC)c1OC", "note": "(stereo unspecified)", "survival": "40% (active)"}
{"smiles": "O=C(Nc1ccccc1C(=O)OCc1cc(=O)n2c3c(sc2n1)CCCC3)c1ccc(Cl)cc1", "survival": "0% (active)"}
{"smiles": "CCNc1sc(S(C)(=O)=O)nc1S(=O)(=O)c1ccc(C)cc1", "survival": "125%"}
{"smiles": "CCOc1cc2c(cc1OCC)C(CC(=O)OC)N(C(=O)Nc1cc(C)cc(C)c1)CC2", "note": "(stereo unspecified)", "survival": "83%"}
{"smiles": "Cc1cc(Nc2cccc(C(F)(F)F)c2)nc2ccc(NC(=O)c3ccc(=O)[nH]c3)cc12", "survival": "37% (active)"}
{"smiles": "CCOC(=O)c1c(SCC(=O)Nc2nc3ccc(C)cc3s2)nc(=O)[nH]c1C", "survival": "70%"}
{"smiles": "COc1ccc(NC(=O)c2cnn(-c3ccc(F)cc3F)c2C2CCN(C(=O)OC(C)(C)C)CC2)cc1Cl", "survival": "72%"}
